± gives the uncertainty stated by the source.
These compounds were tested on Candidatus Liberibacter solanacearum in potato hairy roots (assay: relative CLso titer (% of untreated control); higher = less inhibition of bacterial titer). Details: 10 µM; 72 h.
Method: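 Primary screen of ~220 Spectrum collection (MicroSource) compounds at 10 µM (0.1% DMSO) on Candidatus Liberibacter solanacearum-infected potato hairy roots in multi-well plates (Gamborg B-5 medium, vacuum infiltrated, 21 °C, dark, 72 h). CLso titer was measured by qPCR of 16S rDNA normalised to potato RPL2 (2^-ddCq), pairwise-standardised against untreated controls, averaged over two biological replicates and expressed as % of untreated.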

| Compound | relative CLso titer |
| --- | --- |
| C#C[C@]1(OC(C)=O)CC[C@H]2[C@@H]3CCC4=CC(=NO)CC[C@@H]4[C@H]3CC[C@@]21CC (mixture of isomers) | 64.9 ± 10% |
| C/C=C(/C(=C/C)c1ccc(O)cc1)c1ccc(O)cc1 | 108 ± 17% |
| COc1ccc([C@H]2COc3c(ccc(O)c3OC)C2)c(OC)c1O | 35.5 ± 2.5% |
| CC[C@H]1OC(=O)[C@H](C)[C@@H](O[C@H]2C[C@@](C)(OC)[C@@H](O)[C@H](C)O2)[C@H](C)[C@@H](O[C@@H]2O[C@H](C)C[C@H](N(C)C)[C@H]2O)[C@](C)(O)C[C@@H](C)C(=O)[C@H](C)[C@@H](O)[C@]1(C)O | 197 ± 120% |
| COc1cnc(NS(=O)(=O)c2ccc(N)cc2)nc1 | 119 ± 37% |
| CNC(=C[N+](=O)[O-])NCCSCc1ccc(CN(C)C)o1 | 109 ± 2.3% |
| CC(=O)OCC(=O)[C@@]1(O)[C@H](C)C[C@H]2[C@@H]3CCC4=CC(=O)C=C[C@]4(C)[C@@]3(F)[C@@H](O)C[C@@]21C | 101 ± 39% |
| CS(=O)(=O)OCCCCOS(C)(=O)=O | 66.9 ± 7.5% |
| CN1CCN(CC(=O)N2c3ccccc3C(=O)Nc3cccnc32)CC1 | 56.9 ± 5.4% |
| C1CCN2C[C@@H]3C[C@@H](CN4CCCC[C@@H]34)[C@H]2C1 | 93.9 ± 8% |
| C[C@]12CC[C@@H]3c4ccc(OC(=O)c5ccccc5)cc4CC[C@H]3[C@@H]1CC[C@@H]2O | 155 ± 66% |
| CN1CCOC(c2ccccc2)c2ccccc2C1 (stereo not given) | 100 ± 38% |
| COc1ccc(NS(=O)(=O)c2ccc(N)cc2)nn1 | 116.5 ± 0.47% |
| Nc1ccc(C(=O)O)cc1 | 67.7 ± 7.7% |
| Nc1ccc(C(=O)O)c(O)c1 | 73 ± 16% |
| C[C@@H]1C[C@H]2[C@@H]3CCC4=CC(=O)C=C[C@]4(C)[C@@]3(F)[C@@H](O)C[C@]2(C)[C@@]1(O)C(=O)CO | 196 ± 16% |
| CCCCCCCCCCCCCCCC(=O)OC[C@@H](NC(=O)C(Cl)Cl)[C@H](O)c1ccc([N+](=O)[O-])cc1 | 79.3 ± 10% |
| NCCCC[C@H](N[C@@H](CCc1ccccc1)C(=O)O)C(=O)N1CCC[C@H]1C(=O)O | 105 ± 33% |
| CCN(CC)CCOc1ccc(C(=C(Cl)c2ccccc2)c2ccccc2)cc1 | 42.7 ± 2.2% |
| CN(C)CCOC(c1ccccc1)c1ccccc1.Cn1c(=O)c2[nH]c(Cl)nc2n(C)c1=O | 127 ± 74% |

| Compound | relative CLso titer |
| --- | --- |
| COc1cccc2c1C(=O)c1c(O)c3c(c(O)c1C2=O)C[C@@](O)(C(C)=O)C[C@@H]3O[C@H]1C[C@H](N)[C@H](O)[C@H](C)O1 | 202 ± 6.5% |
| CO/N=C(\C(=O)N[C@@H]1C(=O)N2C(C(=O)O)=C(COC(N)=O)CS[C@H]12)c1ccco1 | 149 ± 29% |
| O=C(O)c1cc(-c2ccc(F)cc2F)ccc1O | 115 ± 58% |
| C#C[C@]1(O)CC[C@H]2[C@@H]3CCC4=Cc5oncc5C[C@]4(C)[C@H]3CC[C@@]21C | 154 ± 40% |
| C[C@H]1c2cccc(O)c2C(=O)C2=C(O)[C@]3(O)C(=O)C(C(N)=O)=C(O)[C@@H](N(C)C)[C@@H]3[C@@H](O)[C@@H]21 | 125 ± 12% |
| CCS(=O)(=O)CCn1c([N+](=O)[O-])cnc1C | 116 ± 0.28% |
| CN(C)CC[C@@H](c1ccc(Cl)cc1)c1ccccn1 | 48.1 ± 3.8% |
| CCOC(=O)c1cccc(N)c1 | 113 ± 8.9% |
| CC(=O)OCC[N+](C)(C)C | 96.2 ± 31% |
| O=C(O)P(=O)(O)O | 165 ± 29% |
| Cc1cn([C@H]2C[C@H](N=[N+]=[N-])[C@@H](CO)O2)c(=O)[nH]c1=O | 52.6 ± 7.3% |
| Cc1onc(-c2c(Cl)cccc2Cl)c1C(=O)N[C@@H]1C(=O)N2[C@@H]1SC(C)(C)[C@@H]2C(=O)O | 145 ± 34% |
| COc1ccc(C(=O)c2ccccc2O)c(O)c1 | 86.9 ± 3.5% |
| CCC(=O)O[C@H]1[C@H](O[C@@H]2[C@@H](C)[C@H](O[C@H]3C[C@@](C)(OC)[C@@H](O)[C@H](C)O3)[C@@H](C)C(=O)O[C@H](CC)[C@@](C)(O)[C@H](O)[C@@H](C)C(=O)[C@H](C)C[C@@]2(C)O)O[C@H](C)C[C@@H]1N(C)C | 108 ± 26% |
| Nc1ncnc2c1ncn2[C@@H]1O[C@H](CO)[C@@H](O)[C@H]1O | 51.4 ± 22% |
| CN1CCC[C@@H]1CCO[C@](C)(c1ccccc1)c1ccc(Cl)cc1 | 44.3 ± 12% |
| CCCCNc1cc(C(=O)O)cc(S(N)(=O)=O)c1Oc1ccccc1 | 105 ± 14% |
| CN(C)[C@@H]1C(O)=C(C(N)=O)C(=O)[C@@]2(O)C(O)=C3C(=O)c4c(O)ccc(Cl)c4[C@@](C)(O)[C@H]3C[C@@H]12 | 35.8 ± 4.5% |
| Cn1nnnc1SCC1=C(C(=O)O)N2C(=O)[C@@H](NC(=O)[C@H](OC=O)c3ccccc3)[C@H]2SC1 | 86.7 ± 26% |
| C[N+](C)(C)CCOC(N)=O | 41.99 ± 0.24% |

Reference: the supplement of paper PMC7669877
